Out of some 5,500 compounds screened, about 2,000 (36%) were called active. Not shown: some 18% with an inconclusive outcome. Cut-off read from the data, not from the text of the source: active = normalized growth mostly below about 0.91 (no sharp cut-off); inconclusive = no clear call, values can overlap the other calls; inactive = mostly above about 0.92. The list shows a part of the results.
Assay: chemical genetic growth profiling, strain panel (AID 1159580);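 note: tested at 20 µM; growth read once vehicle control cultures reached saturation at 30 °C; 1 = growth at the plate median or of vehicle wells; lower values mean less growth of the strain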
Conditions: growth OD

Measured: normalized growth

C[C@H]1[C@H](C)CC[C@]2(CO)CC[C@]3(C)C(=CCC4[C@@]5(C)CC[C@H](O)C(C)(C)C5CC[C@]43C)[C@H]12 (some centres not stated)
inactive: S. cerevisiae deletion strains, locus YKL009W, strain mrt4, active compounds read low 1.01 | S. cerevisiae deletion strains, locus YKL068W, active compounds read low 1.02 | S. cerevisiae deletion strains, locus YKL085W, strain MDH1 (second series), active compounds read low 1.04 | S. cerevisiae deletion strains, locus YKL085W, strain MDH1, active compounds read low 1.04 | S. cerevisiae deletion strains, locus YKL160W, strain elf1, active compounds read low 0.995 | S. cerevisiae deletion strains, locus YKL190W, strain CNB1, active compounds read low 1.01 | S. cerevisiae deletion strains, locus YKR001C, strain vps1, active compounds read low 1.03 | S. cerevisiae deletion strains, locus YKR026C, strain gcn3, active compounds read low 0.997 | S. cerevisiae deletion strains, locus YKR091W, strain srl3, active compounds read low 0.988 | S. cerevisiae deletion strains, locus YLL001W, strain dnm1, active compounds read low 1.01 | S. cerevisiae deletion strains, locus YLL026W, active compounds read low 1.01 | S. cerevisiae deletion strains, locus YLL041C, strain sdh2, active compounds read low 1 | S. cerevisiae deletion strains, locus YLR027C, strain aat2, active compounds read low 0.976 | S. cerevisiae deletion strains, locus YLR039C, strain RIC1, active compounds read low 1.08 | S. cerevisiae deletion strains, locus YLR058C, strain SHM2, active compounds read low 1.02 | S. cerevisiae deletion strains, locus YLR102C, strain apc9, active compounds read low 1.02 | S. cerevisiae deletion strains, locus YLR113W, strain HOG1, active compounds read low 0.967 | S. cerevisiae deletion strains, locus YLR221C, strain rsa3, active compounds read low 0.986 | S. cerevisiae deletion strains, locus YLR258W, strain gsy2, active compounds read low 0.989 | S. cerevisiae deletion strains, locus YLR262C, strain YPT6 (second series), active compounds read low 1.04 | S. cerevisiae deletion strains, locus YLR262C, strain YPT6, active compounds read low 1.08 | S. cerevisiae deletion strains, locus YLR268W, strain sec22, active compounds read low 1.03 | S. cerevisiae deletion strains, locus YLR320W, strain mms22, active compounds read low 0.987 | S. cerevisiae deletion strains, locus YLR330W, strain CHS5, active compounds read low 1.01 | S. cerevisiae deletion strains, locus YLR342W, strain FKS1 (second series), active compounds read low 1 | S. cerevisiae deletion strains, locus YLR342W, strain FKS1, active compounds read low 0.989 | S. cerevisiae deletion strains, locus YLR357W, strain rsc2, active compounds read low 0.999 | S. cerevisiae deletion strains, locus YLR370C, strain arc18, active compounds read low 1 | S. cerevisiae deletion strains, locus YLR371W, strain rom2, active compounds read low 1.03 | S. cerevisiae deletion strains, locus YLR384C, strain iki3, active compounds read low 0.974 | S. cerevisiae deletion strains, locus YLR418C, strain cdc73, active compounds read low 1.03 | S. cerevisiae deletion strains, locus YML016C, strain PPZ1, active compounds read low 1.02 | S. cerevisiae deletion strains, locus YML032C, strain rad52, active compounds read low 1.02 | S. cerevisiae deletion strains, locus YML120C, strain ndi1, active compounds read low 0.988 | S. cerevisiae deletion strains, locus YML124C, strain tub3, active compounds read low 1.03 | S. cerevisiae deletion strains, locus YMR058W, strain fet3, active compounds read low 1 | S. cerevisiae deletion strains, locus YMR078C, strain ctf18, active compounds read low 1.03 | S. cerevisiae deletion strains, locus YMR125W, strain sto1, active compounds read low 1.01 | S. cerevisiae deletion strains, locus YMR129W, active compounds read low 0.988 | S. cerevisiae deletion strains, locus YMR205C, strain PFK2, active compounds read low 0.98 | S. cerevisiae deletion strains, locus YMR223W, strain ubp8, active compounds read low 1.02 | S. cerevisiae deletion strains, locus YMR231W, strain pep5, active compounds read low 1 | S. cerevisiae deletion strains, locus YMR263W, strain SAP30, active compounds read low 1.01 | S. cerevisiae deletion strains, locus YMR307W, strain GAS1, active compounds read low 1.06 | S. cerevisiae deletion strains, locus YNL067W, strain RPL9B, active compounds read low 1.01 | S. cerevisiae deletion strains, locus YNL071W, strain lat1, active compounds read low 0.995 | S. cerevisiae deletion strains, locus YNL183C, strain NPR1, active compounds read low 0.967 | S. cerevisiae deletion strains, locus YNL209W, strain ssb2, active compounds read low 0.988 | S. cerevisiae deletion strains, locus YNL233W, strain BNI4, active compounds read low 1.01 | S. cerevisiae deletion strains, locus YNL248C, strain rpa49, active compounds read low 1 | S. cerevisiae deletion strains, locus YNL250W, strain rad50, active compounds read low 1.04 | S. cerevisiae deletion strains, locus YNL271C, strain bni1, active compounds read low 1.02 | S. cerevisiae deletion strains, locus YNL298W, strain CLA4, active compounds read low 1.01 | S. cerevisiae deletion strains, locus YNL307C, strain MCK1, active compounds read low 1.04 | S. cerevisiae deletion strains, locus YNL322C, strain KRE1 (second series), active compounds read low 0.99 | S. cerevisiae deletion strains, locus YNR049C, strain mso1, active compounds read low 0.99 | S. cerevisiae deletion strains, locus YNR052C, strain pop2, active compounds read low 1.01 | S. cerevisiae deletion strains, locus YOL006C, strain TOP1, active compounds read low 1.07 | S. cerevisiae deletion strains, locus YOL012C, strain htz1 1.12 | S. cerevisiae deletion strains, locus YOL147C, strain pex11, active compounds read low 1.02 | S. cerevisiae deletion strains, locus YOR001W, strain rrp6, active compounds read low 0.946 | S. cerevisiae deletion strains, locus YOR061W, strain CKA2, active compounds read low 1.01 | S. cerevisiae deletion strains, locus YOR069W, strain VPS5, active compounds read low 1.01 | S. cerevisiae deletion strains, locus YOR070C, strain gyp1, active compounds read low 0.975 | S. cerevisiae deletion strains, locus YOR080W, strain dia2, active compounds read low 0.992 | S. cerevisiae deletion strains, locus YOR083W, strain WHI5, active compounds read low 0.995 | S. cerevisiae deletion strains, locus YOR106W, strain vam3, active compounds read low 1.01 | S. cerevisiae deletion strains, locus YOR136W, strain idh2, active compounds read low 1.03 | S. cerevisiae deletion strains, locus YOR144C, strain elg1, active compounds read low 1.02 | S. cerevisiae deletion strains, locus YOR184W, strain ser1, active compounds read low 1.01 | S. cerevisiae deletion strains, locus YOR231W, strain MKK1, active compounds read low 0.996 | S. cerevisiae deletion strains, locus YOR265W, strain rbl2, active compounds read low 0.986 | S. cerevisiae deletion strains, locus YOR270C, strain vph1, active compounds read low 0.984 | S. cerevisiae deletion strains, locus YOR290C, strain snf2, active compounds read low 0.998 | S. cerevisiae deletion strains, locus YOR316C, strain cot1, active compounds read low 1.03 | S. cerevisiae deletion strains, locus YPL051W, strain arl3, active compounds read low 0.998 | S. cerevisiae deletion strains, locus YPL078C, strain atp4, active compounds read low 0.993 | S. cerevisiae deletion strains, locus YPL106C, strain sse1, active compounds read low 1.09 | S. cerevisiae deletion strains, locus YPL240C, strain hsp82, active compounds read low 1.01 | S. cerevisiae deletion strains, locus YPL241C, strain CIN2, active compounds read low 0.995 | S. cerevisiae deletion strains, locus YPL256C, strain CLN2, active compounds read low 1.07 | S. cerevisiae deletion strains, locus YPR119W, strain clb2, active compounds read low 1.03 | S. cerevisiae deletion strains, locus YPR141C, strain kar3, active compounds read low 1.04 | S. cerevisiae deletion strains, locus YPR163C, strain tif3, active compounds read low 1.03 | S. cerevisiae deletion strains, locus YPR167C, strain met16, active compounds read low 1.02 | S. cerevisiae deletion strains, strain wtn01, active compounds read low 1.01 | S. cerevisiae strains, strain wild type, active compounds read low 1

From PubChem BioAssay AID1159580 (chemical genetic matrix, 2015)
